Screening results (PubChem BioAssay)
Compounds with a hit are over-represented: about 2.5% of the library has one in this group of screens.
Jurkat NFkB inh – inhibitors of induced NF-kB luciferase reporter, primary screen, TCR NF-kB activation inhibitor project, cell-based, luminescence, uHTS | actives 0.53% (n = 330,000) | AID 435003, 2010 | inhibition, % at 4 µM | Jurkat, PMA/ionomycin-induced NF-kB luciferase reporter; in the data active means inhibition above about 50%
ANO1 activ – TMEM16A chloride channel activators or potentiators, primary screen, cell-based, HTS; Anoctamin-1 (Mus musculus), Q8BHY3; B-score at 10 µM; actives 0.3% (n = 340,000); AID 623877, 2012; HEK293 TMEM16A/YFP-H148Q/I152L, iodide quench fluorescence; hits give low values;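 active means fluorescence-ratio B-score plate-corrected deviation score at least 3 library SD below zero, with starting fluorescence score within 5 deviations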;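 further: channel opened by trigger with iodide after compound preincubation; score built on the fluorescence ratio of max minus min over baseline; more negative score means more quench and so TMEM16A activation or potentiation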
Target sequence (Q8BHY3 whole entry, looked up): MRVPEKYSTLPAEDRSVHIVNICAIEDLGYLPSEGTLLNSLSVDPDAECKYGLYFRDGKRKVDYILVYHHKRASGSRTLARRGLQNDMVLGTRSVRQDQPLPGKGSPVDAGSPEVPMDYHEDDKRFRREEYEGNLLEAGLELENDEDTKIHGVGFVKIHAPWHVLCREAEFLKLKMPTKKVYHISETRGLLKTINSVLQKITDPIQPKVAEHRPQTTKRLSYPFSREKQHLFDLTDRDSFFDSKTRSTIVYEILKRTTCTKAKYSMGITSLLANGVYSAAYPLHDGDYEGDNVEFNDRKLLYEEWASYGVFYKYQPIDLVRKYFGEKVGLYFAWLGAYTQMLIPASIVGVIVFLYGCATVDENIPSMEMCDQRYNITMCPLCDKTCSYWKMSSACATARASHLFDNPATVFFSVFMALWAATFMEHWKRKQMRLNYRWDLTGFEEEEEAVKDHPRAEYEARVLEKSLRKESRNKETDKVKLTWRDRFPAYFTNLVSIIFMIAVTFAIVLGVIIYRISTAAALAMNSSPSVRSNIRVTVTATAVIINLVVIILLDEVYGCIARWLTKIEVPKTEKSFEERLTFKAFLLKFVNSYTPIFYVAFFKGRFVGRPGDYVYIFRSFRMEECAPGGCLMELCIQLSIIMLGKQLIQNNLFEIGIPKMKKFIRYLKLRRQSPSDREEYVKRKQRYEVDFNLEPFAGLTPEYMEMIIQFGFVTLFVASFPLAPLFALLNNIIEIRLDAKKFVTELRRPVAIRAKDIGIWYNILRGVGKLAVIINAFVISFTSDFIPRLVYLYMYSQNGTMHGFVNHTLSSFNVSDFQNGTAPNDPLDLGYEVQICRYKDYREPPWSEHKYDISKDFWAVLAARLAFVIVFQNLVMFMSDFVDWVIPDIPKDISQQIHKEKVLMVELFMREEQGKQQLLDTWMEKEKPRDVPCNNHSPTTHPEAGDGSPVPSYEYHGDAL
KLF5 inhibitor – KLF5 expression inhibitors, primary screen, DLD-1 cells, luminescence | actives 0.23% (n = 290,000) | inhibition, % at 5 µM | DLD-1 KLF5 promoter-luciferase reporter;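 active means inhibition above a per-plate limit of that plate's mean compound inhibition plus 3 SD, cut at about 60% in these data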;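 further: 0% = DMSO wells and 100% = LY294002 at 200 µM; higher means less KLF5 promoter-driven luciferase light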
aSyn 5UTR inh – MLPCN primary screen, SNCA 5' untranslated region. alpha-synuclein 5'UTR reporter, inhibitor activity. inhibition, % (tested at 7.5 µM). actives 0.82% (n = 300,000); in the data active means inhibition above about 60%;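 further: H4 neuroglioblastoma cells stably carrying SNCA 5'UTR luciferase fusion; 0% = DMSO wells and 100% = positive control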
ANO1 block – TMEM16A chloride channel inhibitors, primary screen, cell-based, HTS. HEK293 TMEM16A/YFP iodide influx fluorescence, ionomycin. actives 1.2% (n = 310,000). normalized B-score (activity score, 25-100; higher = stronger inhibition) at 10 µM;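 active means ratio plate-corrected score three or more library SD toward inhibition, starting fluorescence score within five deviations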;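 further: score derived from kinetic fluorescence span divided by baseline fluorescence per well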
697 NFkB inh – inhibitors of PMA/ionomycin-induced NF-kB reporter, 697 cells, primary screen, B-cell NF-kB inhibitor project, cell-based, luminescence, uHTS; AID 435022, 2010; actives 0.33% (n = 330,000); 697 B-cell NF-kB luciferase reporter, 16 h; inhibition, % at 4 µM; in the data active means inhibition above about 35%
697 NFkB conf – PMA/ionomycin-induced NF-kB reporter inhibitors, 697 retest, confirmation, B-cell NF-kB inhibitor project, cell-based, luminescence, single concentration; 697 B-cell NF-kB luciferase, 16 h; actives 35% (n = 2,000); shares compounds with 697 NFkB inh; inhibition, % at 4 µM; in the data active means inhibition mostly above about 28%, no sharp cut-off; inactive means mostly below about 22%
Numbers without * were called inactive; i = inactive; ? = inconclusive; nt = no result shown.

SMILES | Jurkat NFkB inh | ANO1 activ | KLF5 inhibitor | aSyn 5UTR inh | ANO1 block | 697 NFkB inh | 697 NFkB conf
O=C(COc1ccc(Cl)cc1Cl)OCC(=O)N1CCCc2ccccc21 | -1.2 | i | -18.8 | 4.0 | i | 4.2 | nt
Cc1nc2ccccc2c(=O)n1/N=C/c1c(O)ccc2ccccc12 | 0.1 | i | 3.9 | 49.8 | i | 20.1 | nt
COc1cc2c(cc1OC)-c1cc(N3CCc4ccccc43)nc(=O)n1CC2 | -10.7 | i | -1.1 | -13.3 | i | 35.1* | 19.1
CCOc1ncccc1C(=O)Nc1ccc(C)c(S(=O)(=O)N2CCCCCC2)c1 | 4.1 | i | nt | nt | nt | -16.7 | nt
O=C(Nc1nc2ccccc2[nH]1)c1cc(F)cc(F)c1 | -141.4 | i | -145.7 | -148.2 | i | -151.9 | nt
NC(=O)c1cc2cc(Br)ccc2o/c1=N/NC(=O)c1cccc(F)c1 | 4.8 | nt | -24.3 | -26.7 | i | -2.2 | nt
COC(=O)c1ccc(Nc2c([N+](=O)[O-])c(=O)oc3ccccc23)cc1 | -7.2 | i | -23.4 | -23.6 | i | -15.1 | nt
O=C(NCCS(=O)(=O)NC1CCCC1)c1ccc(F)cc1 | 9.4 | i | nt | 7.4 | i | 20.7 | nt
C[C@@H]1CN([C@@H](C)CO)C(=O)c2cc(NC(=O)Nc3ccccc3)ccc2O[C@H]1CN(C)C(=O)Nc1cccc2ccccc12 | 3.2 | i | nt | nt | nt | 4.0 | nt
O=[N+]([O-])c1ccccc1NC(=S)N/N=C/c1ccc(O)c(O)c1 | -143.8 | i | -54.0 | -53.9 | i | -323.5 | -179.5
COc1cccc(-c2c(-c3cc(OC)cc(OC)c3)n(C)c3ccc(-c4cnc(N5CCOCC5)nc4)cc23)c1 | 11.7 | i | nt | nt | nt | -26.7 | nt
O=c1[nH]c(=O)n([C@H]2C[C@H](O)[C@@H](CO)O2)cc1C(F)(F)F | 45.5 | i | 7.2 | 76.5* | i | 48.0* | 58.2*
CC(=O)Nc1cccc(NC(=O)c2cc(-c3cccnc3)nc3ccc(Br)cc23)c1 | 9.6 | i | -19.4 | -62.4 | i | 40.7* | 16.1
NNC(=O)CN1CCN(c2ncc(C(F)(F)F)cc2Cl)CC1 | -8.2 | i | 13.0 | -14.0 | i | 11.7 | nt
O=C(c1ccc(Cn2c(=S)[nH]c3cc4c(cc3c2=O)OCO4)cc1)N1CCN(c2ncccn2)CC1 | 19.1 | nt | -1.8 | 18.8 | i | 55.6* | -7.1
CC(=O)c1ccc(OCC(O)COc2ccc(C(C)=O)cc2)cc1 | -5.2 | i | -14.2 | 12.1 | i | 19.1 | nt
CCCc1cc(=O)[nH]c(SCC(=O)NCCN2C(=O)CSC2=O)n1 | -16.3 | i | nt | nt | nt | -13.3 | nt
Cc1ccc(C(=O)N2CC(C)CC(C)C2)cc1NC1=NC2CS(=O)(=O)CC2S1 (configuration not stated) | 0.4 | i | -12.9 | -7.8 | i | 22.5 | nt
COc1cccc(NC(=O)CSc2nnc(-c3cc(C)n(-c4ccccc4)c3C)o2)c1 | -5.8 | i | 20.7 | -22.7 | i | 70.8* | 16.9
Cc1c(N=Nc2c(-c3ccc([N+](=O)[O-])cc3)[nH]n(C(N)=S)c2=O)cccc1[N+](=O)[O-] | nt | i | -25.6 | nt | nt | nt | nt
CCOc1cc(N2CCOCC2)c(OCC)cc1NC(=O)c1cccc(S(=O)(=O)N2CCOCC2)c1 | -10.0 | i | nt | nt | nt | -18.7 | nt
CC(c1ccccc1)N1C(=O)c2ccc(C(=O)NCc3cccnc3)cc2C1=O (configuration not stated) | -9.4 | i | -16.9 | 6.6 | i | -30.3 | nt
CCCN1C(=O)c2ccc(C(=O)Nc3ccc4c(c3)OCO4)cc2C1=O | 4.3 | i | -58.9 | -41.0 | i | 36.0* | -2.3
Cc1ccccc1[C@]1(C)ON(c2ccccc2C(F)(F)F)C1=O | 5.3 | nt | nt | nt | nt | 16.4 | nt
Cc1cccc(CNC(=O)C2CCC(=O)N(Cc3ccccc3F)C2)n1 (configuration not stated) | 2.3 | i | 1.3 | -6.8 | nt | 12.8 | nt
SMILES | Jurkat NFkB inh | ANO1 activ | KLF5 inhibitor | aSyn 5UTR inh | ANO1 block | 697 NFkB inh | 697 NFkB conf
Clc1ccc(/C=C/c2nc3ccccc3[nH]2)c(Cl)c1 | -146.1 | i | 47.2 | 68.2* | i | -487.7 | i
COCCNC(=O)/C(C#N)=C/c1ccc(-c2ccc(OC)cc2[N+](=O)[O-])o1 | 1.4 | i | -20.7 | 12.1 | i | 35.4* | 18.8
CCOC(=O)/C(C#N)=C/c1cc(C)n(-c2ccccc2)c1C | -81.0 | i | -45.2 | -57.6 | i | -289.4 | -114.7
O=C(NCCC1CCCCN1S(=O)(=O)c1ccc(Cl)cc1)C(=O)NCc1ccncc1 (configuration not stated) | 2.6 | i | nt | 61.8* | i | 45.2* | 42.9*
CCN1C(=O)c2cccc3c(S(=O)(=O)N4CCC(C)CC4)ccc1c23 | -19.4 | i | nt | nt | nt | 41.1* | 46.5*
COc1cc(O)ccc1C(=O)CCc1ccc(O)cc1 | 4.5 | i | -18.4 | -9.7 | i | 9.8 | nt
COc1ccc(-n2ncc3c(N4CCN(Cc5ccccc5)CC4)ncnc32)cc1 | 25.9 | i | -13.2 | -115.0 | i | 5.3 | nt
Cc1ccc(/C=C2\SC(=S)N(CCCC(=O)Nc3cc(C)on3)C2=O)cc1 | -4.7 | i | -23.5 | ? | i | 52.5* | 58.9*
Cc1ccccc1-c1nnc(SCC(=O)Nc2cccc(C)c2C)o1 | -32.7 | i | -40.4 | -34.0 | i | 37.4* | 13.8
CSc1ccc(C(=O)Nc2cc(S(=O)(=O)N3CCOCC3)ccc2N2CCOCC2)cc1[N+](=O)[O-] | nt | i | nt | nt | nt | nt | nt
COc1ccc2cc(C=NS(=O)(=O)c3ccc(C)cc3)n(C)c2c1 | -11.1 | i | nt | nt | nt | 0.5 | nt
Cc1ccc(NC(=O)c2ccc3c(c2)OCCO3)cc1C | -83.7 | i | 28.7 | 74.2* | i | -263.6 | -367.5
CCN1CCN(c2ccc(S(=O)(=O)N3CCOCC3)cc2NC(=O)c2ccc(F)cc2Cl)CC1 | -4.3 | i | nt | 0.5 | i | 1.6 | nt
Nc1nnc(SCc2c(F)cccc2Cl)s1 | 8.4 | i | -18.8 | -12.6 | i | -7.7 | nt
CCOC(CNC(=O)c1ccc2nc(N3CCC(C)CC3)sc2c1)OCC | 6.5 | i | 16.3 | -179.6 | i | -282.5 | -178.3
CCc1ccccc1N=C1S/C(=C/c2ccccc2OCC(=O)N2CCOCC2)C(=O)N1C | -2.3 | i | -5.8 | 18.5 | i | -23.3 | nt
COc1ccc(C(=O)Nc2ccc(OC)c([N+](=O)[O-])c2)cc1Br | 6.9 | i | -58.6 | 2.4 | i | 39.2* | 34.8*
